Experimental data published in PubChem BioAssay (EPA / NIEHS).
Records with an inconclusive call do not appear. The source made the active and inactive calls. The calls were made as follows: active = hit-call score of the fitted dose curve at least 0.9, where 1 is the maximum; inconclusive = response in the unintended direction; inactive = score below 0.9.

Test: ATG_XTT_Cytotoxicity: Cytotoxicity Assessment in the Attagene TRANS-FACTORIAL HepG2 Assay (AID 2283584);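 as to AC50: cells exposed to compound for 24 h before reading; active means loss of viability signal versus DMSO baseline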
Method: ATG_XTT_Cytotoxicity is a cell-based, single-readout assay that uses HepG2, a human liver cell line, with measurements taken at 24 hours after chemical dosing in a 24-well plate.ATG_XTT_Cytotoxicity is one of one assay component(s) measured or calculated from the ATG_XTT_Cytotoxicity assay. It is designed to make measurements of cell number, a form of viability reporter, as detected with […] signals by XTT cytotoxicity assay technology.Data from the assay component ATG_XTT_Cytotoxicity was analyzed into 1 assay endpoint. This assay endpoint, ATG_XTT_Cytotoxicity, was analyzed in the positive analysis fitting direction relative to DMSO as the negative control and baseline of activity. Using a type of viability reporter, loss-of-signal activity can be used to understand changes in the viability. Furthermore, this assay endpoint can be referred to as a primary readout, because the performed assay has only produced 1 assay endpoint. To generalize the intended target to other relatable targets, this assay endpoint is annotated to the cell cycle intended target family, where the subfamily is cytotoxicity.
Human liver HepG2 cells are transiently transfected with multiple reporter transcription units (MRTUs) in 6-well plates using FuGene 6 reagent (Roche; 3 ml FuGene/1 mg DNA). The MRTU constructs are regulated by a cis-regulating element (promoter). […] A major difference between the CIS and TRANS system is that in CIS activities of endogenous TFs are measured, whereas the TRANS assay evaluates changes in activities of exogenous, chimeric NR-Gal4 proteins. […] At the end of 24 hour incubation, total RNA was isolated using TriZol reagent (Invitrogen). The isolated RNA is then reverse-transcribed using oligo(dT) primer and Mo-MLV reverse transcriptase (Invitrogen) with DNAse I (Ambion) treatment for 30 min. The one-tenth of the produced cDNA was amplified by PCR using Taq DNA polymerase (Invitrogen) and two reporter sequence-specific primers. The PCR products were fluorescently labeled by primer extension with 6-arboxyfluorescein (6-FAM) 5'-labeled reporter sequence-specific primer (2 min at 95 C, 20 s at 68 C and 10 min at 72 C) and these products were digested with 5U of HpaI (New England Biolabs) for 2h at 37 C. The fragments were purified using Qiaquick PCR columns (Qiagen), analyzed on an ABI 3130xL genetic analyzer (Applied Biosystems) with peak positions identified by using a set of X-rhodamine (ROX)-labeled MapMarker1000 molecular weight standards (BioVentures). The raw capillary electrophoresis data was processed using Attagraph software (Attagene).

Row | SMILES | outcome | AC50
1 | CC(=O)[C@H]1[C@H](C#N)C[C@H]2[C@@H]3CC=C4C[C@@H](O)CC[C@]4(C)[C@H]3CC[C@@]21C | inactive | 
2 | C=C1C2CCC(C2)C1(C)C (stereo not given) | inactive | 
3 | CC(C)C(=O)C(C)C | inactive | 
4 | CC(=O)Nc1nnc(S(N)(=O)=O)s1 | inactive | 
5 | Nc1ccc(-c2ccc(F)cc2)cc1 | inactive | 
6 | CCCCCC/C=C/C=O | inactive | 
7 | O=C(Nc1cccc(C(F)(F)F)c1)c1cc(Br)cc(Br)c1O | inactive | 
8 | Nc1ncn([C@@H]2O[C@H](CO)[C@@H](O)[C@H]2O)c(=O)n1 | inactive | 
9 | C[Si](C)(CCCN)O[Si](C)(C)CCCN | inactive | 
10 | [Cl][Nd]([Cl])[Cl] | inactive | 
11 | O=C(c1ccccc1)C1CCC1 | inactive | 
12 | O=C(c1ccc(O)cc1)c1ccc(O)cc1O | inactive | 
13 | COc1cc(NC(=O)CC(C)=O)c(OC)cc1Cl | inactive | 
14 | C=CC(=O)OCCOC1C2CCC1C1CC=CC12 (stereo not given) | inactive | 
15 | CC(C)=CCC/C(C)=C\C#N | inactive | 
16 | [Cl][In]([Cl])[Cl] | inactive | 
17 | OCCCS | inactive | 
18 | Cc1cnc(NC(=O)C2=C(O)c3ccccc3S(=O)(=O)N2C)s1 | inactive | 
19 | O=C(Nc1ccccc1)c1ccccc1O | inactive | 
20 | C=CC(=O)OCCC(=O)O | inactive | 

Row | SMILES | outcome | AC50
21 | CCCCCCCCc1ccc(Nc2ccc(CCCCCCCC)cc2)cc1 | inactive | 
22 | Cc1cc(O)c(Cl)c(C)c1Cl | inactive | 
23 | CNC(=S)N(C)C | inactive | 
24 | CC(C)c1ccc(C#N)cc1 | inactive | 
25 | CC/C=C\CCOC(=O)CCCCC | inactive | 
26 | NC(=O)NNC(N)=O | inactive | 
27 | CCC(=O)Oc1ccc(/C(CC)=C(\CC)c2ccc(OC(=O)CC)cc2)cc1 | inactive | 
28 | CCCCCCCCCCCCCCCC[n+]1ccccc1 |  | 26.6 µM (active)
29 | CCCCOCCOC(=O)COc1nc(Cl)c(Cl)cc1Cl | inactive | 
30 | Cc1ccc(C2OC[C@@H]3OC(c4ccc(C)cc4)O[C@H]([C@H](O)CO)[C@@H]3O2)cc1 (stereo not given in full) | inactive | 
31 | Cc1ccc(C(C)(C)C)cc1 | inactive | 
32 | C=CC(C)(CCC=C(C)C)OC(=O)CC(C)C (stereo not given) | inactive | 
33 | Cc1cc(C)c(C(=O)O)c(C)c1 | inactive | 
34 | O=S(=O)(O)c1ccccc1C=Cc1ccc(-c2ccc(C=Cc3ccccc3S(=O)(=O)O)cc2)cc1 | inactive | 
35 | c1ccc2c(c1)ccc1ncccc12 | inactive | 
36 | C=C(C)[C@@H]1CCC2=CCC[C@@H](C)[C@]2(C)C1 | inactive | 
37 | O=[N+]([O-])C1(Br)COCOC1 | inactive | 
38 | Cc1ccc([N+](=O)[O-])cc1S(=O)(=O)O | inactive | 
39 | C=C(C)C(=O)OCCOc1ccccc1 | inactive | 
40 | O=C1CCCN1CCO | inactive | 
